Experimental data published in PubChem BioAssay AID623911 (Vanderbilt High Throughput Screening Facility, 2012).
Among all 2,100 compounds or so, about 770 (37%) were called active. This is one part of the list. A number with no mark means an inactive call.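 Rule for the calls: active = by-eye trace score of 1 for enhancers or -1 for inhibitors, so actives lie on both sides (some results past the limit were not filed as active); inactive = score 0, or 3 fluorescent, or 4 baseline rise.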

molecular target: G protein-activated inward rectifier potassium channel 2 (Homo sapiens) + G protein-activated inward rectifier potassium channel 1 (Homo sapiens) (UniProt P48051+P48549); assay: GIRK1/2 thallium flux modulators, retest, confirmation, cell-based, HEK293 rmGlu8/hGIRK1/2, FluoZin-2 (AID 623911); details: HEK293 rmGlu8/hGIRK1/2, thallium flux FluoZin-2; actives lie on both sides; glutamate co-added at its EC20 level
Sequence (P48051 whole entry, looked up): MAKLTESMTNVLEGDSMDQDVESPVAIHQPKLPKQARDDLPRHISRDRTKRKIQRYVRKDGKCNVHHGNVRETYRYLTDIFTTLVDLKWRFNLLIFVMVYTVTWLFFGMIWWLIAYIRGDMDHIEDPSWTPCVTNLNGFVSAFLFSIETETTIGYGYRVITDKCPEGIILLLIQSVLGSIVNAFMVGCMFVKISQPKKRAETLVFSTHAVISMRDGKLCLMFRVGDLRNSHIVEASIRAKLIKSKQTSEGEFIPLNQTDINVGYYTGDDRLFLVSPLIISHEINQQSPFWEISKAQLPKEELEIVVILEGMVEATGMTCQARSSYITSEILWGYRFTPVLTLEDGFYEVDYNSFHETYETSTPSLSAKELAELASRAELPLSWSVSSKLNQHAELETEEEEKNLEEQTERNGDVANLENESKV
Sequence (P48549 whole entry, looked up): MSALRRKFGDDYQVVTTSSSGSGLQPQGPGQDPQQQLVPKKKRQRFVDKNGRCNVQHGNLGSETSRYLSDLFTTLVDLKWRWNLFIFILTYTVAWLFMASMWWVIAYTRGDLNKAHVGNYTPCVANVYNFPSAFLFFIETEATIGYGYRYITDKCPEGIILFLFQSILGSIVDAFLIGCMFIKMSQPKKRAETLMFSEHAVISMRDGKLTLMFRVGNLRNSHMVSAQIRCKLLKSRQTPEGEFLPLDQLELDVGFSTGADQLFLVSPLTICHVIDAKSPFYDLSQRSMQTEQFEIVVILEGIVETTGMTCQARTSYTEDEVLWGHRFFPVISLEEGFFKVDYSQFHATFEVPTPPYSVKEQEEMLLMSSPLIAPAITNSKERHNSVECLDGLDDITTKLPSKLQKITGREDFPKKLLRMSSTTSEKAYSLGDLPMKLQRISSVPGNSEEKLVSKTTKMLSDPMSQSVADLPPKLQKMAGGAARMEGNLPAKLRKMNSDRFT

| Compound | manual score |
| --- | --- |
| FC(F)(F)Oc1ccc(NC(=S)NCc2ccccc2)cc1 | 0 |
| O=C(Nc1nc(=O)c2ccccc2s1)c1ccc(Cl)cc1 | 1 (active) |
| CCOC(=O)c1c(C)[nH]c(=S)c(C#N)c1-c1ccc(Cl)cc1 | 0 |
| COc1cc(OC)c2nc(C)c3c(c2c1)N(c1ccc(O)cc1)CC3 | -1 (active) |
| COc1ccc(N2CCCn3c2nc2c3c(=O)n(Cc3ccccc3F)c(=O)n2C)c(OC)c1 | -1 (active) |
| Cc1cc(C=C2C(=O)c3ccccc3C2=O)c(C)n1-c1ccccc1 | 0.5 |
| CCCCC(=O)N1CCCC(c2nc3c(nnn3Cc3cc(C)ccc3C)c(=O)[nH]2)C1 (stereo not given) | 0 |
| COc1ccc(S(=O)(=O)NCCCCCC(=O)NCCCN2CCOCC2)cc1 | 0 |
| Fc1cccc2sc(Nc3nc4cc5c(cc4s3)OCO5)nc12 | 0 |
| COc1ccccc1NC(=O)c1cc(C(=O)Nc2ccccc2OC)cc(N2C(=O)CCC2=O)c1 | 0 |
| C=CCOc1cccc(C2C(C(=O)c3ccc(C)o3)=C(O)C(=O)N2c2nccs2)c1 (stereo not given) | 3 |
| COC(=O)c1ccc(C)c(NC(=O)CN2C(=O)c3ccccc3S2(=O)=O)c1 | 0 |
| Cc1[nH]n(-c2ccc(Cl)cc2)c(=O)c1/C=N/c1nnc(-c2ccccc2)s1 | 1 (active) |
| Nc1sccc1C(=O)c1ccccc1 | 0 |
| CCC(NC(=O)c1ccccc1O)c1ccccc1 (stereo not given) | 0 |
| O=C(NC(=S)NCc1ccc(-c2nc3ccccc3s2)cc1)c1ccco1 | 0 |
| Cc1ccc(C2C3=C(NCCN=C3c3ccccc3)C(=O)N2c2ccccc2)cc1 (stereo not given) | -1 (active) |
| CC(C)(C)C(=O)Nc1nc2c(s1)COc1ccccc1-2 | -0.5 |
| S=C(Nc1ccc(Cl)cc1Cl)Nc1ccccc1Oc1ccccc1 | 0 |
| COc1cccc(CNCCNC(=O)c2ccco2)c1OC | 0 |
| COc1cc(NC(=O)CS(=O)(=O)c2ccc(C)cc2)cc(OC)c1OC | 0 |
| COc1ccc(-c2nnc3sc(C4CCCCC4)nn23)cc1OC | 0 |
| Cc1cccc2sc(NC(=O)Cn3cccc3)nc12 | 0 |
| CC(C)c1ccc2occ(-c3nn[nH]n3)c(=O)c2c1 | 0 |
| O=C(Nc1ccc(F)cc1)c1cccc2c1C(=O)N(Cc1ccccn1)C2 | 0 |
| Cc1onc(-c2ccccc2)c1C(=O)NC(=S)Nc1sc2c(c1C#N)CCCC2 | 1 (active) |
| Cc1sc2ncnc(N(C)Cc3cccs3)c2c1C | -1 (active) |

| Compound | manual score |
| --- | --- |
| CCCn1c(SCc2nc3sc(C)c(C)c3c(=O)[nH]2)nc2ccccc2c1=O | 0 |
| Cc1ccc2c(c1)NC(=O)CC(c1ccccc1)=N2 | 0 |
| Cc1ccc(C2CC2C(=O)NNC(=S)Nc2ccc(Cl)cc2)cc1 (stereo not given) | 0 |
| CC(=O)c1ccc(N2CCCC2)c(F)c1 | 0 |
| COc1ccc(C(=O)N/N=C/c2ccc3cccc(OCc4ccccc4)c3n2)cc1 | 0 |
| O=C(c1ccc2c(=O)n(C3CCCC3)c(=S)[nH]c2c1)N1CCc2ccccc21 | 0 |
| CC1CC(C)CN(CCCn2c(=S)[nH]c3ccccc3c2=O)C1 (stereo not given) | -0.5 |
| CN(C)c1nc2n(c(=O)n1)C(C#N)CS2 (stereo not given) | 0 |
| C/C(=N\NC(=O)COc1ccc(C)cc1C(C)C)c1ccc(-n2ccnc2)cc1 | -1 (active) |
| O=C(Nc1cccc(S(=O)(=O)c2cccc(NC(=O)C3CC3)c2)c1)C1CC1 | 0 |
| Cc1ccc(C2CC2c2n[nH]c(=S)n2-c2ccc(Cl)cc2)cc1 (stereo not given) | 0 |
| FC(F)(F)c1cccc(NC(=S)NCc2ccccc2)c1 | 1 (active) |
| Cc1cc(C)nc(N(C#N)Cc2ccc(Br)cc2)n1 | -1 (active) |
| CO/N=C(\Cn1ncc(N2CCCC2)c(Cl)c1=O)c1ccc(Cl)cc1 | -1 (active) |
| O=C(c1oc(=O)c2ccccc2c1-c1ccccc1)N1CCN(C2CCCCC2)CC1 | -1 (active) |
| Cc1sc2nc(C(C)C)nc(SCC(=O)N3c4ccccc4CC3C)c2c1C (stereo not given) | 1 (active) |
| CCOc1ccc(C2=NNC(c3cccs3)=Nc3ccc(OC)cc32)cc1 | 0 |
| CC(=O)C1=C(C)NC(SCC(=O)c2ccc(Cl)cc2Cl)=C(C#N)C1c1ccco1 (stereo not given) | -1 (active) |
| CCOc1ccc(N2C(=O)c3ccccc3C2O)cc1 (stereo not given) | 0 |
| O=C1c2ccsc2SCCN1Cc1c(Cl)cccc1Cl | -1 (active) |
| CCCCCCCC1CC(CSc2ncn[nH]2)OC1=O (stereo not given) | 0 |
| C(/C=C/C=C/Nc1ccccc1)=Nc1ccccc1 | 3 |
| Nc1nnc(C(=O)c2ccccc2N)s1 | 0 |
| CCOC(=O)c1ccccc1NC(=O)CSc1nnc(Cc2cccn2C)n1-c1ccc(C)cc1 | -1 (active) |
| O=C(CN1C(=O)c2cccc3cccc(c23)C1=O)N1CCN(c2ccccn2)CC1 | 3 |
| O=C(CCSCc1cccc(Cl)c1)NCCc1ccc(Cl)cc1 | 1 (active) |
| CC1Cc2nc(SCC(=O)Nc3nc4ccccc4s3)n(C)c(=O)c2S1 (stereo not given) | -0.5 |

| Compound | manual score |
| --- | --- |
| CC(C)CC(=O)CN1C(=O)C2(OCCO2)c2ccccc21 | 0 |
| Cc1ccc(NC(=O)COC(=O)/C=C/c2ccco2)cc1S(=O)(=O)N(C)C | 1 (active) |
| CC(Oc1ccc2ccccc2c1)C(=O)NNC(=S)NC(=O)c1ccco1 (stereo not given) | 1 (active) |
| CCCCN(CCCC)C(=S)NC(=O)c1ccccc1Cl | 1 (active) |
| N/C(=N/O)c1nc(N2CCCC2)nc(N(c2ccccc2)c2ccccc2)n1 | -1 (active) |
| S=C(NCc1ccco1)N/N=C/c1ccc(Cl)cc1 | 0 |
| O=C(CN1C(=O)c2ccccc2C1=O)Nc1sc2c(c1C(=O)NCC1CCCO1)CCC2 (stereo not given) | 0 |
| COc1ccc(-n2ncc3c(NCc4cccs4)ncnc32)cc1 | 0 |
| CC(Sc1nc2ccccc2c(=O)[nH]1)C(=O)O (stereo not given) | 0 |
| CSc1ccccc1NC(=O)Nc1ccccc1 | 1 (active) |
| Fc1cccc(C2NN=C(c3ccccc3)S2)c1 (stereo not given) | 1 (active) |
| CCc1cc(-c2n[nH]c(=S)n2C(C)c2ccccc2)cs1 (stereo not given) | -0.5 |
| CC(C)NC(=O)c1nc2ccccc2s1 | 0 |
| O=C(CSc1nnc2ccccn12)Nc1nsc(-c2ccccc2)n1 | 0 |
| CCC(=O)n1nc(-c2cccnc2)nc1NCc1ccc(OC)cc1 | 0 |
| Cc1cc(C)c(-n2c(C)cc(/C=C3/NC(=O)NC3=O)c2C)c(C)c1 | -1 (active) |
| CC(C)(C)c1nnc(N/N=C/c2ccccc2)n(N)c1=O | 0 |
| CCn1c(=S)[nH]c2cc(C(=O)OC)ccc2c1=O | 0.5 |
| CCOC(=O)c1c(NS(=O)(=O)c2ccc(Br)cc2)sc2c1CCC2 | 1 (active) |
| CCOc1ccc(C(=O)NC(=S)N(Cc2ccccc2)Cc2ccccc2)cc1 | 1 (active) |
| COc1ccc(NC(=O)CSc2nc3ccccc3c(=O)n2CCCN2CCCCC2)c(OC)c1 | -1 (active) |
| CC1Cc2ccccc2N1C(=S)NC(=O)c1ccc(Cl)cc1Cl (stereo not given) | 1 (active) |
| N#Cc1ccsc1NC(=O)CN1CCN(c2ccc(O)cc2)CC1 | 0 |
| O=c1c2ccccc2nc(SCc2cn3ccsc3n2)n1-c1ccc(F)cc1 | 0 |
| CN(c1ccccc1C(=O)Nc1ccccc1C(=O)NCc1ccco1)S(C)(=O)=O | 0 |
| O=C(N/N=C/c1ccc([N+](=O)[O-])s1)c1cccc(Br)c1 | 0 |
| CC(C)N=c1scc(-c2cccs2)n1/N=C/c1ccc(O)c(O)c1O | 0 |

| Compound | manual score |
| --- | --- |
| O=[N+]([O-])c1ccc(/C=N/NC(=S)Nc2ccccc2F)o1 | 1 (active) |
| CCN(CC)CCn1c(NC(=O)c2ccc(Cl)cc2)nc2ccccc21 | 0 |
| COC(=O)c1sc(NC(=S)NC(=O)c2ccccc2)nc1C | 1 (active) |
| C=CCn1c(SCC(=O)Nc2sc(C)c(C)c2C(=O)OCC)nnc1-c1sc(N)nc1C | -1 (active) |
| O=C(NCCSc1c[nH]c2ccccc12)c1ccco1 | 0 |
| Cc1cccc(OCC(=O)NC(=S)N2CCCc3ccccc32)c1 | 0 |
| C=C(C)CNC(=S)Nc1cccc2cnccc12 | 0 |
| COc1ccc(-c2nc(C#N)c(NCCCN(C)C)o2)cc1OC | 0 |
| Cc1sc2nc(C(C)C)nc(SCC(=O)NCc3ccco3)c2c1C | 1 (active) |
| Cc1ccc2c(Cl)cc(Cl)c(OCC(=O)NCc3ccco3)c2n1 | 1 (active) |
| CCn1nc(C(=O)OCC(=O)c2c[nH]c3ccccc23)c2ccccc2c1=O | 0 |
| COc1cc(CNc2ccc(N3CCCC3)cc2)ccc1OCc1ccccc1 | 0 |
| CC(C)NS(=O)(=O)c1ccc(OCC(=O)Nc2ccc3c(c2)OCO3)c(Cl)c1 | 0 |
| Brc1ccc(-c2nnc3c4ccccc4nc(N4CCOCC4)n23)cc1 | 0 |
| c1cc2c(cc1C1=Nn3c(nnc3C3CCCCC3)SC1)OCO2 | 0 |
| O=C(NCc1ccccc1)c1ccc2c(=O)n(CCCN3CCCC3=O)c(=S)[nH]c2c1 | 0 |
| O=S(=O)(Nc1ccc(S(=O)(=O)Nc2cccc3ccccc23)cc1)c1ccccc1 | 0 |
| Cc1ccccc1Cn1c(=N)n(CC(O)c2ccco2)c2ccccc21 (stereo not given) | -1 (active) |
| COC(=O)c1sc(NC(=S)NC(=O)c2cccc(C)c2)nc1C | 0 |
| O=C(O)CC/C(=C\c1cc([N+](=O)[O-])ccc1Cl)c1nc2ccccc2s1 | -0.5 |
| COc1ccc(CCNC(=O)CSc2nnc(-c3ccc(F)cc3)c3ccccc23)cc1OC | -1 (active) |
| COc1ccc(OC)c(Nc2ncnc3c2cnn3-c2cccc(C)c2)c1 | 0 |
| CCc1ccc(NC(=S)NNC(=O)c2ccccc2OC(F)F)cc1 | 1 (active) |
| O=C(NC(=S)Nc1ccc(N2CCOCC2)cc1)c1ccco1 | 0 |
